We go through 4 molecules from PubChem BioAssay AID651871 (Sanford-Burnham Center for Chemical Genomics, 2012).

Where “and” joins values, the source holds several entries; their conditions need not be identical. Identical values can stand only once.

In the assay the test system is H9c2. Kind of assay: cardiomyocyte survival under oxidative or metabolic stress – cell-based, panel, H9c2 and HL-1, ATP luminescence, set 2, SAR follow-up (AID 651871).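 Note: cells exposed to stressor for 2 h before ATP readout; reference of the scale not given here.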 Particulars: H9c2/HL-1 cardiomyocytes, H2O2 oxidative stress; with H2O2, run 4, at 79 µM (top of the series).
Turning to `COc1cc(-c2cc(C(=O)Nc3cccc(C(=O)NCc4ccccc4)c3)c3ccccc3n2)cc(OC)c1OC`, the activity (protection/inhibition) is 87.2%. Under `COc1ccc2c(c1OC)C(=O)N1c3ccccc3C(=O)N(Cc3cccc(Cl)c3Cl)C21` (centres undefined) stands 52.4% and 40.9%. `CCOC(=O)c1cccc(NC(=O)CNC(=O)c2cc(-c3cc(OC)c(OC)c(OC)c3)nc3ccccc23)c1`: the activity (protection/inhibition) came out at 115%.

As for `COc1ccc2nc(-c3cc(OC)c(OC)c(OC)c3)cc(C(=O)NCC(=O)Nc3ccc(C(C)=O)cc3)c2c1`, the activity (protection/inhibition) is 86.1% and 56.6%.
